Results from PubChem BioAssay AID1209 (Sanford-Burnham Center for Chemical Genomics, 2008).
In all, about 190,000 compounds went through this assay and about 810 (0.43%) were called active. The sample holds actives, similar compounds and a random draw of the others, so the mix is not that of the screen. Rule as the data show it: active = inhibition above about 50%; inactive = the rest.

biological target: Mannose-6-phosphate isomerase (Homo sapiens) (UniProt P34949); assay: MPI enzyme activity inhibition – biochemical, fluorescence intensity, coupled assay, primary screen (AID 1209); settings: purified PMI enzyme, at 20 µM, active compounds read high;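 also: plate controls were DMSO vehicle for no effect and wells lacking substrate for full effect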
Sequence (P34949 whole entry, looked up): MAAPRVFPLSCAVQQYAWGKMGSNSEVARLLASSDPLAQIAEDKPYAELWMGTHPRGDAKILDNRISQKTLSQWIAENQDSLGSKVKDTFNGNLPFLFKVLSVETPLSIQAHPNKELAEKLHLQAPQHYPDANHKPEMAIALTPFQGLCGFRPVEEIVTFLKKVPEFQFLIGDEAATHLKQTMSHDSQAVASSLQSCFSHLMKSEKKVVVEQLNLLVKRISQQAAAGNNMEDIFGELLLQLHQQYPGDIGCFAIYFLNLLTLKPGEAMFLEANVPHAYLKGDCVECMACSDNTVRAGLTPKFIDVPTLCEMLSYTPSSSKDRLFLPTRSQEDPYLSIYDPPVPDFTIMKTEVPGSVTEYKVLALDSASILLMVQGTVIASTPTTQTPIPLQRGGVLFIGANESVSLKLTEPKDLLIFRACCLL

inhibition, active:
CCOC(=O)c1ccc(CC(=O)c2ccc(O)c(O)c2O)o1 75%
NC(=S)Nc1cc2ccccc2c2ccccc12 67.5%
Nc1nc2c(s1)CCc1c-2cnn1-c1ccccc1 86.9%
CC(=O)c1ccc(Nc2cc(C)nc3ccccc23)cc1 95.7%
Nc1cccc2cnccc12 68.5%
COc1ccc(NC(=S)Nc2cccc3cnccc23)cc1 64.2%
COc1ccc(CNC(=O)C(c2cccs2)N(C(=O)c2csnn2)C2CC2)cc1 (stereo not drawn) 93%
Nc1scc2c(C(=O)N/N=C/c3ccc(Cl)cc3)nn(-c3ccccc3)c(=O)c12 69.6%
COc1ccc(Nc2nc3[nH]c(=O)cc(O)c3s2)cc1 50.2%
CCC(=O)NC(=S)Nc1ccc(NC(=O)COc2ccc(Cl)c(C)c2)cc1 62.3%
O=C(CCNc1ccc(Cc2ccncc2)cc1)c1ccc([N+](=O)[O-])cc1 64.4%
CC(NC(=O)c1sc2cc([N+](=O)[O-])ccc2c1Cl)C(C)(C)C (stereo not drawn) 57.2%
COc1cc(C2CC(=O)N3CN(Cc4ccco4)CSC3=C2C#N)ccc1OCc1ccccc1 (stereo not drawn) 50%
CO[C@H]1C=CO[C@@]2(C)Oc3c(C)c(O)c4c(O)c(c(C=NN5CCN(C6CCCC6)CC5)c(O)c4c3C2=O)NC(=O)C(C)=CC=C[C@H](C)[C@H](O)[C@@H](C)[C@@H](O)[C@@H](C)[C@H](OC(C)=O)[C@@H]1C 50.8%
O=C(Cn1nc(C(F)F)cc1C(F)F)N/N=C/c1ccc2c(c1)OCO2 92.9%
CCOCCCNC(=O)CCC(=O)NNc1nc2ccccc2c2nc(C)nn12 57.5%
COc1ccc(-c2nc3ccccc3c(=O)n2NC(=S)N(C)C)cc1 57.4%
Cc1ccc(C(=O)Nc2sc(C)c(C)c2C(=O)c2ccccc2)cc1 50.2%

inhibition, inactive:
O=C(NCc1ccccc1)c1sc(=S)n2c1[nH]c(=O)c1ccccc12 4.9%
CCOC(=O)c1c(C)oc2c1c(C(c1cccnc1)N1CCOCC1)c(O)c1ccccc12 (stereo not drawn) 22.6%
O=c1cc(O)nc(SCc2ccccc2)[nH]1 17.4%
CCOC(=O)c1cc(CC)sc1/N=C/c1c(O)ccc2ccccc12 37.2%
COc1cc(CC(=O)OCC(=O)Nc2cc([N+](=O)[O-])ccc2F)cc(OC)c1OC 2.7%
C=CCNC(=O)c1cc(C(=O)C(C)c2ncc(C(F)(F)F)cc2Cl)c[nH]1 (stereo not drawn) 0.9%
c1cc2nnnn2nc1N1CCCCC1 -6.5%
Cc1ccccc1N1C(=O)CSC1=C(C#N)C#N -15.3%
C/C(=N\NC(=O)CSCc1ccc(Cl)cc1)c1ccc(NC(=O)c2ccccc2)cc1 -2.3%
CCn1cc([N+](=O)[O-])c(C(=O)Nc2ccn(Cc3ccccc3F)n2)n1 8.3%
COc1ccc([N+](=O)[O-])cc1NC(=O)CCN1CCN(C)CC1 -0.2%
COc1ccccc1NS(=O)(=O)c1cc(NC(=O)C(C)C)ccc1N1CCCCC1 41.2%
COc1cccc(NC(=S)/C(=C(\[O-])c2ccc([N+](=O)[O-])cc2)[n+]2ccccc2)c1 -1.1%
Fc1ccc(-n2[nH]nnc2=S)cc1N1CCCC1 -13.3%
Cc1ccsc1/C=C/c1ccc2cccc(O)c2n1 -6.3%
O=C(c1cnc2sccn2c1=O)N(Cc1ccccc1)c1ccccn1 14.3%
CC(NC(=O)c1ccccc1F)c1nnc(SCC(=O)N2CCN(c3ccccc3)CC2)n1C (stereo not drawn) -2.3%
CN=c1scc(-c2cccs2)n1/N=C/c1ccccc1O 5.2%
O=C(OC1CCOC1=O)c1cc(-c2ccccc2)nc2ccccc12 (stereo not drawn) 8.9%
CC(/C=N/NC(=O)CSc1nc(C)cc(C)n1)=C\c1ccccc1 16.1%
COc1ccc(N2CCN(S(=O)(=O)c3cccc(C(F)(F)F)c3)CC2)cc1 -0.4%
CCCc1cc(=O)[nH]c(SCc2ccccc2)n1 13.6%
CCOC(=O)Cc1csc(NC(=O)c2c(-c3ccccc3)noc2C)n1 2.9%
O=C(NCC(O)c1ccc([N+](=O)[O-])cc1)c1cccc(S(=O)(=O)N2CCCC2)c1 (stereo not drawn) 7.8%
O=C(Nc1ccccc1OC(F)F)c1ccccc1 10.6%
O=C(CN1CCCC1)Nc1ccc(F)cc1 -11.5%
O=c1cc(-c2ccc(O)cc2)oc2c([C@@H]3O[C@H](CO)[C@@H](O)[C@H](O)[C@H]3O)c(O)c([C@@H]3O[C@H](CO)[C@@H](O)[C@H](O)[C@H]3O)c(O)c12 -0.7%
CCOC(=O)C1CCN(C(=O)CC(C)c2ccccc2)CC1 (stereo not drawn) -0.6%
COc1ccc(N(CC(=O)N/N=C/c2ccc(-c3ccc([N+](=O)[O-])cc3)o2)S(=O)(=O)c2ccc(C)cc2)cc1 -2.3%
O=C(CSc1nc2cc(Cl)ccc2s1)Nc1cccc(S(=O)(=O)N2CCOCC2)c1 15.2%
Cc1ccsc1C=C1C(=O)c2ccccc2C1=O 1.2%
Cc1ccc(C(=O)Nc2ccc(N3CCN(S(C)(=O)=O)CC3)cc2)cc1 0.4%
Cn1c(NC(=O)Cc2cccc3ccccc23)cc(=O)n(C)c1=O 7.2%
CCSc1c(-c2ccccc2)nc2c(C)cccc2c1C(=O)O 4.5%
COc1cc(CNc2ccc(N3CCOCC3)cc2)cc(Br)c1OC -0.4%
CCN(CC(=O)NCc1ccc(F)cc1)Cc1cc(=O)n2ccsc2n1 -30.2%
O=c1[nH]c2ccccc2c2ccccc12 3.2%
O=C1COc2ccc(C(=O)/C=C/c3ccccc3)cc2N1 7.8%
COc1ccc(-n2c(COc3ccc(C)cc3)nnc2SCc2ccc(C#N)cc2)cc1 10.6%
O=C(O)CCN=Cc1c(O)c2ccccc2oc1=O 7.6%
CCOc1cc(-c2nc(C)c(C(C)=O)n2O)ccc1OCC(=O)Nc1ccc(F)cc1 -3.7%
Oc1ccccc1C(=S)N1CCN(c2cccc(Cl)c2)CC1 22.1%
O=C(/C=C/c1ccc(Cl)cc1)NC(=S)Nc1ccc(CN2CCOCC2)cc1 20.8%
COc1ccc(/C=N/NC(=O)c2nn(-c3ccc(C)c(C)c3)c(=O)c3ccccc23)cc1 13.2%
O=c1[nH]c2ccc(Cl)cc2c(-c2ccccc2)c1SC(=S)N1CCCCC1 0.2%
Cc1ccc(S(=O)(=O)N(C)C)cc1NC(=S)Nc1ccc2[nH]c(=O)[nH]c2c1 44.5%
CCOC(=O)c1c(-c2cccs2)csc1NC(C)=O 7.1%
O=C(CN1C(=O)NC2(CCc3ccccc3C2)C1=O)Nc1ccc(Cl)cc1F (stereo not drawn) 8.5%
O=S(=O)(Nc1cc(Sc2cccc3cccnc23)c(O)c2ccccc12)c1ccc(F)cc1 2.1%
CCOC(=O)N1CCC(NC(=O)CCC(=O)N2CC(C)Oc3ccc(Cl)cc32)CC1 (stereo not drawn) 19.2%
O=C1c2ccccc2C(=O)N1CCCCN(C(=O)c1cc2ccccc2oc1=O)c1ccc(F)cc1F 11.5%
CCOC(=O)C(C)n1cnc2c(nnn2-c2cccc(Cl)c2)c1=O (stereo not drawn) -9.6%
CCSc1nnc(NC(=O)c2ccc(S(=O)(=O)N(C)C)cc2)s1 -9.1%
O=[N+]([O-])c1cc(-c2cnc3ccccc3n2)ccc1Oc1ccc(Cl)cc1 5.9%
Cc1nn(-c2cc(N3CCCCC3)ccc2N)c(=O)c2ccccc12 25.5%
CC(=O)Nc1ccc(S(=O)(=O)N2CC3(C)CC2CC(C)(C)C3)cc1 (stereo not drawn) 12.4%
COc1ccccc1NC(C)C(=O)Nc1ccc(C(C)=O)cc1 (stereo not drawn) 19.5%
Cc1cc(C)nc(SCc2nnc(SCC(=O)Nc3cc(C(F)(F)F)ccc3Cl)o2)n1 3%
Cc1ccc[n+](CC(=O)c2ccc(NC(=O)c3ccccc3)cc2)c1 -10.6%
CCc1ccc(OCC(=O)NC(C)(C)C)cc1 2.4%
CCOC(=O)NC1(NC(C)C)Oc2ccccc2O1 12.2%
COc1ccc(OC)c(NC(=O)CCNS(=O)(=O)c2cccs2)c1 0.3%
CCn1c(SCC(=O)Nc2cc(C)on2)nc2c(c1=O)SC(C)C2 (stereo not drawn) 8.4%
COCCCNC(=S)N/N=C/c1ccc(N(C)C)cc1 1%
Fc1ccc(Nc2nc3ccccc3s2)cc1 7.9%
Cc1ccc2c(c1)cc(CN(Cc1ccco1)C(=O)COc1ccccc1)c1nnnn12 -0.9%
CN(CC(=O)NC1CCCCCC1)S(=O)(=O)c1ccc2c(c1)n(C)c(=O)c(=O)n2C 2.1%
CN(CCC1CCOCC1)C(=O)CC1C(=O)NCCN1C/C=C/c1ccccc1 (stereo not drawn) 5.6%
Cc1ccc(O)c(CNc2cccc3cccnc23)c1 34.8%
CC(C)N1CCC2(CC1)N=C(c1ccc3c(c1)OCO3)CC(c1cc(Cl)ccc1O)N2 (stereo not drawn) 23.4%
CCOC(=O)NC(=O)COC(=O)CNC(=O)c1cccc(OC)c1 -0.3%
Cc1ccc(C(=O)CC2(O)C(=O)N(C)c3ccccc32)s1 (stereo not drawn) 8.1%
O=C(Nc1nc(-c2cccs2)cs1)c1cc2ccccc2oc1=O -3.3%
O=[N+]([O-])c1cc(/C=N/n2c(-c3ccncc3)n[nH]c2=S)ccc1Cl 2.2%
CN(C)/C=C1\C(=O)N(c2ccc([N+](=O)[O-])cc2)N=C1c1ccccc1 24.5%
CN(C)/C=N/c1ncc(C(=O)c2ccc(Cl)cc2Cl)s1 -11.6%
CC(C)(C)c1nc(SCC(=O)N2CC(=O)Nc3ccccc32)c2ccccc2n1 3.4%
C#CCOCCOCCOCCNc1nc(N2CCN(C(=O)C([C@@H](C)CC)n3cc(C(N)Cc4ccc(O)cc4)nn3)CC2)nc(N2CCN(C(=O)[C@H](CCC(=O)O)n3cc(C(N)CC(C)C)nn3)CC2)n1 (stereo partly drawn) -18.6%
COc1ccccc1NS(=O)(=O)c1cccc(C(=O)NN=C2CCCCCC2)c1 -1.7%
COc1ccc(OC)c([C@@H]2OCCC=C[C@H]2C)c1 -2.1%
